Data taken from PubChem BioAssay AID485341 (National Center for Advancing Translational Sciences (NCATS), 2010).
About 1,700 (0.52%) of roughly 330,000 compounds were called active. The call rests on the fitted dose curve; in most records, active means well fitted inhibition curve with a large enough effect; inconclusive means small, poorly fitted or top-dose-only effect; inactive means no such curve, though single readings can be large or run the other way. What follows is part of a selection rich in actives, with near analogues and random picks from the rest. A call without a number means that no potency is given here.
Further: nearly all actives have a fitted effect of over 20% in size.
Potency means the concentration at half of the fitted maximal effect.

What follows are compounds tested against Beta-lactamase (Escherichia coli (strain K12)) (UniProt P00811) (assay: qHTS Inhibitors of AmpC Beta-Lactamase (assay without detergent)). Details: AmpC nitrocefin hydrolysis, absorbance 480 nm, 0.0001% Triton; series mostly up to 57.1 µM.
Chain of Beta-lactamase (Escherichia coli (strain K12)) (P00811 whole entry, looked up): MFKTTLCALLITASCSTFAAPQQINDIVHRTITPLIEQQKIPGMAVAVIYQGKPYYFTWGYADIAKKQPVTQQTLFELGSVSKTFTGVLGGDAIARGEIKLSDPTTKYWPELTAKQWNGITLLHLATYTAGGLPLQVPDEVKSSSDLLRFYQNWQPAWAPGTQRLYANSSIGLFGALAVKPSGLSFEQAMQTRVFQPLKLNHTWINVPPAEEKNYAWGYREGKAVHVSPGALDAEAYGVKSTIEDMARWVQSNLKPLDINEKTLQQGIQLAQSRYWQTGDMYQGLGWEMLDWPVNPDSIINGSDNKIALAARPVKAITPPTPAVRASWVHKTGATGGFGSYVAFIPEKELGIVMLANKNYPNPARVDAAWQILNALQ
Outline: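 AmpC (5.3 nM in the dispensed reagent) in 20 mM phosphate pH 7.0 with 0.01% (detergent screen) or 0.0001% Triton X-100 was preincubated with compounds for 15 min at room temperature. Nitrocefin was then added from an 800 uM solution, and hydrolysis was followed at 480 nm.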
For `Cc1ccc(C(=O)Oc2coc(CSc3nnc(NC(=O)c4cccs4)s3)cc2=O)cc1C`, the Potency was 7.08 µM (active). With `CC1CN(Cc2nc3c(c(=O)n(C)c(=O)n3C)n2Cc2cccc(Cl)c2)CC(C)O1` (centres undefined) the Potency was 44.7 µM (active). For `O=C(c1cccnc1)N(c1cc2sc(=O)oc2c2ccccc12)S(=O)(=O)c1ccccc1`, the Potency was “inactive”. In the case of `COC(=O)c1ccc(COc2ccc(C#N)cc2)o1`, the Potency is reported as “inactive”. `O=c1cc(O)nc(SCc2ccccc2Cl)[nH]1` was tested, and the Potency was 3.16 µM (active). In the case of `CCC(C)NC(=O)c1ccccc1NC(=O)c1ccccc1N(C)S(C)(=O)=O` (centres undefined), the Potency is reported as “inactive”. For `COc1cccc(/C=N/NC(=O)CNC(=O)c2ccc(S(=O)(=O)N3CCOCC3)cc2)c1OC`, the Potency was “inactive”. In the case of `CCN(CC)S(=O)(=O)c1ccc2nc(COC(=O)c3n[nH]c4ccccc34)[nH]c2c1`, the Potency is reported as 22.4 µM (active). For `CC1CCN(C(=O)/C(=C\c2ccccc2F)NC(=O)c2ccccc2)CC1`, the Potency was “inactive”. With `COc1cccc(/C=N/NC(=O)c2[nH]nc3c2CCc2ccccc2-3)c1O` the Potency was 5.62 µM (active). With `CCC(=O)N(Cc1ccccc1)c1ccccn1` the Potency was “inactive”. `CC(=O)C1C(c2cccc(Oc3ccccc3)c2)NC(=O)NC1(O)C(F)(F)F` (centres undefined) was tested, and the Potency was “inactive”. For `O=C(CSc1nnc2ccccn12)c1ccccc1`, the Potency was 44.7 µM (active). `CC(=O)NCc1ccc(-c2csc(NC(=O)CCCc3nc4ccccc4c(=O)[nH]3)n2)cc1` was tested, and the Potency was “inactive”. In the case of `COc1ccccc1C(=O)NCC(=O)OCC(=O)Nc1nnc(-c2ccccc2)o1`, the Potency is reported as “inactive”. In the case of `COC(=O)[C@@H]1CC(O)CN1C(=O)C12CC3CC(CC(C3)C1)C2` (some centres undefined), the Potency is reported as “inactive”. With `CC(=O)Nc1ccc(NC(=O)CSc2nnc(COc3ccccc3C)n2CC2CCCO2)cc1` (centres undefined) the Potency was “inactive”. `CCc1ccc(CN(C)C(C)C(=O)Nc2ccc(S(=O)(=O)N3CCCC3)cc2)cc1` (centres undefined) was tested, and the Potency was “inactive”. For `O=[N+]([O-])c1ccc(N2CCN(S(=O)(=O)c3ccccc3)CC2)cc1N1CCc2ccccc2C1`, the Potency was “inactive”. `Cc1csc(=O)n1CC(=O)Nc1ccc(S(C)(=O)=O)cc1` was tested, and the Potency was “inactive”. `CCn1c(SCCC(C)C)nnc1-c1c[nH]c2ccccc12` was tested, and the Potency was “inactive”. In the case of `CCN(C(=O)COC(=O)C1CCN(S(=O)(=O)c2ccc(C)c(C)c2)CC1)C1CCS(=O)(=O)C1` (centres undefined), the Potency is reported as “inactive”. `Cc1c(C(=O)N(C)CCc2cnn(C)c2)oc2c(F)cccc12` was tested, and the Potency was “inactive”. In the case of `CCOC(=O)c1ccc(NC(=O)CS(=O)(=O)c2cn(CC)c3ccccc23)cc1`, the Potency is reported as “inactive”.
